Source: PubChem BioAssay (National Center for Advancing Translational Sciences (NCATS))
Shown are actives, neighbours in structure and some others; about 18% of the full set was active somewhere.
TDP1 cell noCPT – qHTS for Inhibitors of human tyrosyl-DNA phosphodiesterase 1 (TDP1): qHTS in cells in absence of CPT. DT40 Tdp1-/- hTDP1 cells, no CPT, ATP luminescence, 48 h. Potency, µM (series often up to 46.2 µM), for inactives: top-dose activity change, negative = growth inhibition, hits mostly inhibitors. actives 15% (n = 420,000). AID 686978, 2013; note: potency is the fitted concentration of half-maximal effect; % is set by controls: 0 for no effect and ±100 for the full control effect; nearly all actives have a fitted effect of over 55% in size
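Growth kinetics read by CellTiter-Glo luminescence after ≥48 hr at 37 °C. Cells: DT40 Tdp1-/- stably carrying human TDP1, 400 per well, compound exposure in the absence of CPT (DMSO vehicle).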
TDP1 inh – blocks human tyrosyl-DNA phosphodiesterase 1. recombinant TDP1, AlphaScreen DNA substrate cleavage. Potency, µM (doses to about 130 µM), without a hit: at the highest dose activity change, negative = inhibition, actives largely listed as inhibitors. actives 0.28% (n = 350,000); note: potency is the fitted concentration of half-maximal effect; % is set by controls: 0 for no effect and ±100 for the full control effect; nearly all actives have a fitted effect of over 40% in size
Target sequence (Q9NUW8 whole entry, looked up): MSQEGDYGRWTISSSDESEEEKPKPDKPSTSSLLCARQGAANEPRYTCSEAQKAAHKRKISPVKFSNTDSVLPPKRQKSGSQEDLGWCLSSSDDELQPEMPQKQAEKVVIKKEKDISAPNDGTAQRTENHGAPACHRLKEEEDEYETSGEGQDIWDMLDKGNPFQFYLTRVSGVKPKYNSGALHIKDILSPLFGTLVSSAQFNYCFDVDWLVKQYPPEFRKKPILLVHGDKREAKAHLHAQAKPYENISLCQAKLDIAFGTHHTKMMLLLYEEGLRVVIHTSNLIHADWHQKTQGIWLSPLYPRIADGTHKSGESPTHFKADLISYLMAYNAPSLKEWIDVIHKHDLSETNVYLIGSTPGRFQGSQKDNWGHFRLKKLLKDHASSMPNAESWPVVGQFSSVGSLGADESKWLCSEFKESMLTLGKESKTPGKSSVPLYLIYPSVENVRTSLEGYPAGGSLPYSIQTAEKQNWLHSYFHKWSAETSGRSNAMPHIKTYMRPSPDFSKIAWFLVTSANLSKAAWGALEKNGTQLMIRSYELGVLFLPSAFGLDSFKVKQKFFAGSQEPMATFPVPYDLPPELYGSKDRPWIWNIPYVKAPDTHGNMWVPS
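E. coli-derived human Tdp1, 1 nM final. Cpd preinc 15 min RT; substrate 15 nM final, 5 min RT; AS bead mix 10 ug/ml final, 10 min RT. Signal loss = tyrosine-FITC cleavage. No-enzyme wells = max signal.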
HepG2 viability – kills HepG2 cells in TGF-b inhibitor counter-screen; actives 0.76% (n = 410,000); Potency, µM (highest dose often 46.1 µM), inactives show top-dose activity change, negative = cytotoxicity, hits mostly cytotoxic; HepG2 CAGA-GFP viability, ATP luminescence, 18 h; AID 588856; note: potency is the fitted concentration of half-maximal effect
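HepG2 CAGA-GFP cells (1000/well, DMEM with 1% FBS) received compound, then TGF-beta at 500 pg/mL final, and were incubated 18 hours at 37 degrees C. Viability was read by CellTiter-Glo luminescence. Media-only wells were set as complete cell-killing and DMSO as no toxicity.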
DT40 TDP1 CPT – DT40-hTDP1 cell growth loss with CPT | actives 12% (n = 420,000) | Potency, µM (top dose mostly 46.2 µM), for inactives: at the top dose activity change, negative = growth inhibition, usual class: inhibitors | chicken DT40 Tdp1-/-;hTDP1 cells + 20 nM CPT, ATP luminescence, 48 h; note: potency is the fitted concentration of half-maximal effect; % is set by controls: 0 for no effect and ±100 for the full control effect; nearly all actives have a fitted effect of over 55% in size
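Cell growth measured by CellTiter-Glo luminescence after a minimum 48 h, 37 C compound exposure with 20 nM CPT in Tdp1-knockout DT40 cells stably expressing hTDP1, seeded 400/well; qHTS titration format.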
TGFb SMAD3 inh – inhibitors of TGF-b signaling. AID 588855. Potency, µM (doses to about 46.1 µM), for inactives: top-dose activity, negative = inhibition, actives largely listed as inhibitors. HepG2 CAGA-GFP TGF-b/SMAD3 reporter, GFP fluorescence, 18 h; TGF-beta stimulated, 500 pg/mL final. actives 1.2% (n = 410,000); note: potency is the fitted concentration of half-maximal effect; % is set by controls: 0 for no effect and ±100 for the full control effect; nearly all actives have a fitted effect of over 65% in size
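First, reporter cells (HEPG2 CAGA-GFP) rested 2 h at 37 degrees C. Next, compounds were pinned in and TGF-beta added to 500 pg/mL final. After 18 h, GFP was imaged per cell and summed per well.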
IL-1B inflam inh – blocks inflammasome-driven IL-1 beta release; THP-1 LPS/ATP IL-1B secretion, AlphaLISA, 16 h; hits give low values; activity change, % at 57.5 µM; actives 4.7% (n = 360,000); in the data active = activity change below about -50%; inconclusive = mostly about -30% to -49%; note: % is set by controls: 0 for no effect and ±100 for the full control effect
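Secreted IL-1B measured by AlphaLISA bead assay after 16 h compound exposure of THP-1 cells; compounds (final up to 57.5 uM) added 1 h before LPS (250 ng/mL) and ATP (1.25 mM) stimulation; lower signal means less secretion.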
The depositor's hits bear a star; ? = inconclusive; · = no result given; [ ] = another dose, or the depositor's remark. Unless noted, calls come from the whole dose curve; as a rule, active = well fitted curve in the direction sought with a large enough effect; inconclusive = small, poorly fitted or top-dose-only effect, or another doubt; inactive = no such curve, though single readings can be large; an effect the other way counts as inactive or inconclusive.

SMILES	TDP1 cell noCPT	TDP1 inh	HepG2 viability	DT40 TDP1 CPT	TGFb SMAD3 inh	IL-1B inflam inh
CCc1ccccc1N1C(=O)N(Cc2cc(=O)n3ccccc3n2)c2ccccc2S1(=O)=O	18µM*	-2%	-30%	23µM*	0%	·
O=S(=O)(c1ccc2c(c1)OCCO2)N1CCC(n2nnc3cc(C(F)(F)F)ccc32)CC1	16µM*	5%	-10%	?	4%	-30
COCCN1CC(C(=O)NCc2ncccc2C)CCC1=O (centres undefined)	14%	5%	-1%	4%	14%	13
COC(=O)Nc1ccc(S(=O)(=O)N2CCC(C(=O)N(C)C3CCCCC3)CC2)cc1	26µM*	4%	0%	?	-36%	2
COCCn1c(=N)c(C(=O)NCCc2ccc(OC)cc2)cc2c(=O)n3cccc(C)c3nc21	29µM*	-5%	6%	23µM*	-2%	-5
COC(=O)c1ccc(NS(=O)(=O)c2ccc3[nH]c4c(c3c2)CCCCC4)cc1	·	7%	-87%	·	?	·
Cc1ccccc1CCNC(=O)c1ccc2c(c1)c(C)c(C)n2Cc1ccccc1	?	13%	-36%	18µM*	0%	·
CSc1ccccc1NC(=O)Nc1cccc(Cl)c1	?	7%	-21%	16µM*	-19%	-1
COCCn1cnnc1SCC(=O)Nc1cc(OC)c([N+](=O)[O-])cc1C	-5%	5%	4%	-13%	3%	6
Cc1ccc(CN2C(=O)C(Cc3ccccc3)Nc3ncnc(N4CCN(c5ccccc5)CC4)c32)cc1 (centres undefined)	?	4%	3%	?	-5%	-17
Cc1ccc(OCC(=O)Nc2c(Cl)ccc3nsnc23)cc1C	·	7%	-2%	·	1%	·
O=C(O)c1ccc2nc(-c3cc4cccc(O)c4oc3=O)[nH]c2c1	?	·	8.9µM*	?	·	·
CCCCc1ccc(S(=O)(=O)NCCCN2CCCC2=O)cc1	13µM*	0%	-6%	?	?	14
N[C@H](CS)C(=O)O	0%	6%	·	13%	·	·
CCC(=O)c1ccc2c(c1)N(CCCN1CCN(CCO)CC1)c1ccccc1S2	4.7µM*	·	·	3µM*	·	·
N#Cc1ccc(C23CC4(C2)[C@H](CN(Cc2cccnc2)[C@@H]4c2ccccc2)C3c2ccc(C(F)(F)F)cc2)cc1 (some centres undefined)	·	9%	·	·	·	·
COc1ccc(C)cc1S(=O)(=O)Nc1ccc2c(c1)N(C(C)=O)CCC2	16µM*	0%	-19%	26µM*	-11%	11
CCN1C(=O)[C@H]2[C@@H](c3ccc(C)cc3)N3C(=O)N(c4ccc(OC)cc4)C(=O)[C@@]3(CC)[C@H]2C1=O	0%	-3%	5%	8%	-12%	8
COc1cc(N)c(Cl)cc1C(=O)OCCCN1CCCCC1	-6%	7%	·	?	·	·
CCNC(=O)C1CCCN(Cc2ccc(C)c3ccccc23)CC1 (centres undefined)	?	·	-21%	?	1%	12
Cc1cccc2sc(N(CCCN(C)C)C(=O)COc3ccc(Cl)cc3)nc12	?	6%	22µM*	?	-25%	-60*
O=S(Cc1cc(Sc2ccccc2)nc(-c2ccccc2)n1)c1ccccc1 (centres undefined)	16µM*	1%	0%	?	9%	-7
COc1cc(OC)c2ccc(=O)oc2c1C(CCN1CCOCC1)c1ccc(N(C)C)cc1 (centres undefined)	·	14%	·	·	·	·
Nc1cnn([C@@H]2O[C@H](CO)[C@@H](O)[C@H]2O)c(=O)n1	·	8%	·	·	·	·
Cc1cc(C(=O)CSc2nnc(Cc3ccccc3)o2)c(C)n1Cc1ccc2c(c1)OCO2	?	8%	-22%	-14%	-11%	-3
SMILES	TDP1 cell noCPT	TDP1 inh	HepG2 viability	DT40 TDP1 CPT	TGFb SMAD3 inh	IL-1B inflam inh
CC1=C(/C=C/C(C)=C/C=C/C(C)=C/C=C/C=C(C)/C=C/C=C(C)/C=C/C2=C(C)C(=O)CCC2(C)C)C(C)(C)CCC1=O	-19%	4%	·	-13%	·	·
O=[N+]([O-])c1ccc(O)c(/C=N/Nc2ccc(Cl)nn2)c1	1.2µM*	10%	-44%	1.2µM*	?	58
CCCOc1ccc(C2CC(=O)NC2=O)cc1 (centres undefined)	-27%	5%	-15%	-48%	-18%	-7
CCc1ccc(C2=Nn3c(nnc3-c3cccs3)SC2)cc1	21µM*	4%	-30%	?	1%	-6
Cc1ccc(/C=C/C(=O)Nc2ccccc2C(N)=O)o1	10µM*	-1%	-30%	?	1%	·
COC(=O)[C@]12CCCCC=C1N(Cc1ccc(Cl)cc1Cl)C(=O)[C@H](CC(=O)NCc1cccc(C(F)(F)F)c1)C2	?	·	·	?	·	-4
N#Cc1cccc(NC(=O)c2cc(C3CCCCN3S(=O)(=O)c3cccc4cccnc34)on2)c1 (centres undefined)	18µM*	·	-7%	?	-2%	-1
COc1cc(OC)cc(-c2c(Sc3ccccc3)c3cc(-c4ccc5c(c4)OCCO5)ccc3n2C)c1	-28%	·	·	-19%	·	9
CCOC(=O)C(=O)N(C)c1c(CC)nc2c(OCc3ccccc3)cccn12	-27%	·	-3%	-20%	-3%	1
Cc1ccc(NC(=O)CSc2nc3nccnc3c(=O)n2CCc2c[nH]c3ccccc23)c(C)c1	12µM*	1%	-24%	12µM*	-29%	·
CC[C@H](C)[C@H](NC(=O)[C@H](Cc1ccc(O)cc1)NC(=O)[C@H](Cc1cnc[nH]1)NC(=O)[C@H](CCCNC(=N)N)NC(=O)[C@H](CC(C)C)NC(=O)[C@H](C)NC(=O)[C@H](CO)NC(=O)[C@H](Cc1ccc(O)cc1)NC(=O)[C@H](Cc1ccc(O)cc1)NC(=O)[C@H](CCCNC(=N)N)NC(=O)[C@H](C)NC(=O)[C@H](CCSC)NC(=O)[C@H](CC(=O)O)NC(=O)[C@H](CCC(=O)O)NC(=O)[C@H](C)NC(=O)[C@@H]1CCCN1)C(=O)N[C@@H](CC(N)=O)C(=O)N[C@@H](CC(C)C)C(=O)N[C@H](C(=O)N[C@H](C(=O)N[C@@H](CCCNC(=N)N)C(=O)N[C@@H](CCC(N)=O)C(=O)N[C@@H](CCCNC(=N)N)C(=O)N[C@@H](Cc1ccc(O)cc1)C(N)=O)[C@@H](C)O)[C@@H](C)CC	·	12%	·	·	·	·
NC(=S)N=Nc1c(O)n(CC(=O)Nc2ccccc2)c2ccccc12	-10%	·	1%	-22%	3%	-13
COc1ccc(CSc2nnnn2C)cc1[N+](=O)[O-]	-1%	-2%	1%	10%	-8%	22
O=C(NC1CCCC1)C(c1ccco1)N(C(=O)c1ccco1)c1ccccc1 (centres undefined)	15µM*	·	24%	2%	11%	-6
CCc1cccc(C)c1NC(=O)CN(C)C1=NS(=O)(=O)c2ccccc21	-10%	1%[56.1 µM]	-7%	-2%	-3%	18
CSc1sc(C#N)c2c1/C(=N\O)CCC2	-13%	3%	10%	-12%	-15%	-1
